High-throughput results from PubChem BioAssay.
Ba CapD inh = Bacillus anthracis CapD inhibitors, primary screen, biochemical, fluorescence intensity; purified CapD enzyme, fluorescence intensity read-out; hits give low values; z-score (test concentration not listed); 0.23% of 140,000 active; AID 492967, 2010; in the data active = z-score mostly below about -2.9, no sharp cut-off; inactive = mostly above about -1.9
Starred values were filed as active, the others as inactive. Only a selection was taken, and hits are over-represented in it overall.

SMILES | Ba CapD inh
Cc1nc(COc2ccccc2Cl)sc1C(=O)/C=C/N(C)C | 6.8
Cc1ccc(N2C(=O)/C(=C\c3ccc(-c4ccccc4C(=O)O)o3)C(=O)NC2=S)cc1 | 3
O=C(Nc1ccc([N+](=O)[O-])cc1)c1ccccc1O | -0.78
N#C/C(=C\c1ccsc1)S(=O)(=O)c1ccc(F)cc1 | -1.5
Nc1nnc(N2CCCCC2)s1 | -0.38
CC1(C)CC(=O)C2=C(C1)Nc1[nH]n(-c3ccccc3)c(=O)c1C2c1ccco1 (stereo unspecified) | -4.6*
O=c1c(N2CCC3(CC2)OCCO3)csc2ccccc12 | -1.7
CCC(Sc1nnc(-c2cc3occc3n2C)n1-c1ccccc1C)C(=O)NC1CCCC1 (stereo unspecified) | 0.015
Cc1cc(C)c(C=C2C(=O)OC(C)(C)OC2=O)[nH]1 | -4.1
COC(=O)c1cc2c(cc1NC(=O)Cn1ncc3c1-c1cc(C)ccc1OC3)OCO2 | 9.6
Clc1ccc(-c2nn[nH]n2)cc1 | -0.15
COC(=O)c1c(C(C)(C)C)oc2c1cc(NS(=O)(=O)c1ccc(Cl)cc1)c1ccccc12 | 0.49
CN1CCN(C(c2ccncc2)c2ccc3cccnc3c2O)CC1 (stereo unspecified) | -2.4
CCC(NC(=O)Oc1ccc2ccccc2c1)(C(F)(F)F)C(F)(F)F | 19
N#CC1=C(SCC(=O)Nc2ccc(Br)cc2)NC(=O)C(C#N)C1c1ccccc1Cl (stereo unspecified) | 2.1
Nc1ccccc1C(=O)Cc1ccccc1 | 6.4
CC1=NN(c2ccc(C(=O)O)cc2)C(=O)C1 | -0.03
CCCCCc1c(O)nc(SCCN(CC)CC)n(C(=O)c2ccccc2)c1=O | -0.17
COC(=O)c1ccc2[nH]c3c(c2c1)CCCC3 | 3.3
O=C(c1cccc(F)c1)N1CCN(C(=O)c2cnn3cc(Br)cnc23)CC1 | 0.47
CCOC(=O)/C(C)=N\N1CCc2ccccc21 | -2.3
CCOC(=O)c1sc(COc2ccc(C3SCCS3)cc2)nc1C | 9.9
Cc1nnc(C)n1/N=C/C=C\c1ccco1 | -4.4*
O=C1COc2ccccc2N1C(=O)c1ccc(Cl)cc1 | -4.1*
CC1Cc2ccccc2N1C1=CC(=O)CCC1 (stereo unspecified) | -5.7*
SMILES | Ba CapD inh
Cc1cc(C)c(C=C2C(=O)CCCC2=O)[nH]1 | -7.6*
S=c1[nH]nc(-c2ccccc2)n1/N=C/C=C/c1ccco1 | -2.4
O=c1c(N2CCN(c3ccccc3)CC2)csc2ccccc12 | -2.5
CC(=O)n1c(O)c(C2=NC(=S)NC2=O)c2ccccc21 | -0.1
N#C/C(=C\c1ccccc1)C(N)=O | -0.17
O=C1Nc2ccc(S(=O)(=O)N3CCCCC3)c3cccc1c23 | 0.6
CCn1c(=O)c2cc(C(=O)N(C)c3cccc(C(F)(F)F)c3)sc2c2ccccc21 | -0.72
O=C(O)CN1C(=O)COc2ccccc21 | 0.07
CSC1=C(C#N)C(=C(C#N)C#N)NC(C)=N1 | -4.5*
O=C1Nc2ccc(Br)cc2C1=Nc1ccc(Cl)cc1 | 0.5
CCCCN(CCCC)c1ncnc2c1sc1nc(CCC)c3c(c12)CC(C)(C)OC3 | 0.47
Cc1ccc(C)n1-c1cc(Cl)ccc1C(=O)O | -5.5*
N#COc1ccc(Oc2ccc(OC#N)cc2)cc1 | -4.9*
CN(C)c1ccc(N/C=C/C(=O)c2ccco2)cc1 | -2.4
OCCN1CCN(C(c2ccccc2)c2ccc3cccnc3c2O)CC1 (stereo unspecified) | -5.2*
Cc1ccc2scc(N3CCOCC3)c(=O)c2c1 | -4.2*
Cc1ccccc1N1CCN(C(=O)OC/C=C/COCc2ccccc2)CC1 | -0.12
CC(C)CN(CC(C)C)C(=O)c1cc(-c2ccc(Cl)cc2)n[nH]1 | 0.54
Cc1ccc2oc(-c3ccc(NC(=O)c4ccccc4F)c(C)c3)nc2c1 | 0.46
O=C(CSc1nnc(NC(=O)c2ccc(Cl)c([N+](=O)[O-])c2)s1)Nc1ccccc1F | -0.34
CC1(C)CC(=O)C2=C(C1)Nc1ccc3ccccc3c1C2c1ccco1 (stereo unspecified) | 80
CC1Cc2ccccc2N1C(=O)c1cccc(C(=O)N2c3ccccc3CC2C)n1 (stereo unspecified) | -0.45
O=C1CSC(c2cn(-c3ccccc3)nc2-c2ccccc2)N1CCCl (stereo unspecified) | -0.43
CC1Cn2cc(C(=O)Nc3cccc(F)c3)c(=O)c3c(Cl)ccc(c32)O1 (stereo unspecified) | 19
CC(=O)Oc1ccc(C2Nc3c(C(=O)c4ccccc4)cc(Cl)cc3C3C=CCC32)cc1 (stereo unspecified) | -0.005
SMILES | Ba CapD inh
COc1ccc2nc(N3CCCC3)sc2c1 | -0.3
CCOC(=O)/C(C#N)=C/c1ccccc1 | -0.28
N#CC1=C(N)Oc2n[nH]c(-c3ccc(F)cc3)c2C1c1cn[nH]c1-c1ccc(F)cc1 (stereo unspecified) | -0.59
O=C(O)CN1C(=O)Nc2ccc(Br)cc2C1c1ccccc1 (stereo unspecified) | 0.8
Cc1noc(/C=C/N(C)C)c1S(=O)(=O)N(C)c1ccc(C(C)C)cc1 | -2.9
Cc1ccc(-n2nc3c(c2NC(=O)c2ccc(S(=O)(=O)N4CCOCC4)cc2)CSC3)cc1 | -0.59
O=C1C2CC3CC(C2)C(C(=O)O)C1C3 (stereo unspecified) | -0.46
O=C(O)c1ccc([N+](=O)[O-])c2c1NC(c1ccc([N+](=O)[O-])cc1)C1CC=CC21 (stereo unspecified) | -0.53
CC(Oc1ccc(F)cc1)c1nnc(SCC(N)=O)n1C (stereo unspecified) | -0.06
CC(C)C(=O)N1c2ccccc2-c2c(ssc2=S)C1(C)C | -0.75
O=C(Cc1ccccc1)c1cc(O)c(O)cc1O | -7.6*
COc1cccc(-c2cc(C(F)(F)F)nc(-n3cccn3)n2)c1 | -3.4*
COc1cc(C(=O)NNC(=S)Nc2ccccc2Cl)cc(OC)c1OC | -0.72
Cc1cc(C)n(C2CCS(=O)(=O)C2)n1 (stereo unspecified) | 0.3
COC(=O)c1ccn(-c2nc(-c3ccco3)cc(C(F)(F)F)n2)n1 | 75
CC1Cc2ccccc2N1S(=O)(=O)c1ccccc1 (stereo unspecified) | -0.78
CCC(C)N1Cc2ccccc2N(CC)C1c1ccccc1F (stereo unspecified) | -4.3*
O=c1n(-c2ccccn2)cnn1-c1c([N+](=O)[O-])cc(C(F)(F)F)cc1[N+](=O)[O-] | -0.46
COc1ccc(NC(C)=O)cc1C | 6.2
COc1ccc(CCNS(=O)(=O)c2cccc(C)c2)cc1 | -0.26
O=C(O)CCN1C(=O)/C(=C/c2ccco2)SC1=S | -6.1*
CCc1ccc(N=Cc2c[nH]c3ccccc23)cc1 | -0.06
N#Cc1ccc(Oc2ccccc2)cc1C#N | -0.08
O=C1Nc2ccc(Br)cc2/C1=N/N1C(=O)C(O)=CC1(O)c1ccccc1 (stereo unspecified) | -4.1*
O=C(O)CCN1C(=O)/C(=C\c2ccccc2)SC1=S | -1.2
CC(C)(C)OC(=O)N(C/C=C/c1ccccc1)CCOC(=O)N1CCN(c2nccnc2C#N)CC1 | 0.38
C/C(=N\N=C(/C)c1cccs1)c1cccs1 | -1.6
Cc1ccc(C)n1-c1ccccc1C(=O)O | -1
COCc1cc(C)nc2sc3c(=O)n(-c4ccccc4)nnc3c12 | -0.25
